According to ChEMBL document CHEMBL3988442, “University of Dundee, Small-Polar-MMV Screening Library” (2021):
For part of these data: Potency and affinity values are given separately.

Assays:
Design in all cases: scale not given: direction of the effect not stated beside the values
[1] = biological target: Protein translocase subunit SecA (Escherichia coli (strain K12)) (UniProt P10408); test: Assay to Identify E. coli SecA ATPase Inhibitors; format: functional; conditions: 30 µM
[2] = biological target: T1, Ubiquitin-activating enzyme e1, putative (Leishmania donovani (strain BPK282A1)) (UniProt E9BSI1); test: Leishmania donovani Ubiquitin Activating Enzyme (LdE1); format: functional; conditions: 30 µM
T1 sequence (whole entry): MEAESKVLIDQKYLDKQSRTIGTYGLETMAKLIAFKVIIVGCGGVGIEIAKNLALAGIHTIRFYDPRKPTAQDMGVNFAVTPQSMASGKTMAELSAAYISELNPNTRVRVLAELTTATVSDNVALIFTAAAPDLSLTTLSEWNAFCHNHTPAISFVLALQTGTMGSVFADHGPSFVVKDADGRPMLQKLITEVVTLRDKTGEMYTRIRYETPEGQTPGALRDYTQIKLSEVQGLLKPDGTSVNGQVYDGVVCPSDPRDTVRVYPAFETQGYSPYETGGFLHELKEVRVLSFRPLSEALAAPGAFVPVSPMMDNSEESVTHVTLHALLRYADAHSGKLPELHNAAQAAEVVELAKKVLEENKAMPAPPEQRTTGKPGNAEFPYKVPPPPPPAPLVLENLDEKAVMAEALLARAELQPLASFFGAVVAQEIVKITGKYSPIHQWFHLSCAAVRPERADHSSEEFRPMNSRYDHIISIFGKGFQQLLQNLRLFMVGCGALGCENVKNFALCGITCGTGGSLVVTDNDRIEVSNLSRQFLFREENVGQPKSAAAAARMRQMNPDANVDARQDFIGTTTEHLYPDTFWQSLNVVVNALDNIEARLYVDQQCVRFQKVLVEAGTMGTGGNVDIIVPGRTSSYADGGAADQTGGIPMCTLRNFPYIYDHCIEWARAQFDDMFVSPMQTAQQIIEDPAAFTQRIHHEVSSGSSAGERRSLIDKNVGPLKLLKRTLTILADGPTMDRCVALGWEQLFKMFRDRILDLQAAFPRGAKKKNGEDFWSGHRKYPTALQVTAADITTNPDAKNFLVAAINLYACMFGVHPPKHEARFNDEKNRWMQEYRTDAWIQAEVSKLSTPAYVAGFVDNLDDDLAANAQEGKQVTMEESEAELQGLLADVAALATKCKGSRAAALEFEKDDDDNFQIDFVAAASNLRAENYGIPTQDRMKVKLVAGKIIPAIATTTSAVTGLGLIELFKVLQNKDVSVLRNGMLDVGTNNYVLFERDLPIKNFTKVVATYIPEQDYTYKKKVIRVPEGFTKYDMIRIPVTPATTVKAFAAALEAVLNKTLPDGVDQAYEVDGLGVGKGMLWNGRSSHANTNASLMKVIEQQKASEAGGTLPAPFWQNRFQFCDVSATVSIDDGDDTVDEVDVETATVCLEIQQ

[3] = biological target: Sialic acid-binding Ig-like lectin 9 (Homo sapiens) (UniProt Q9Y336); test: Hs-Siglec9 ALPHAscreen SOP 20170721; conditions: 10 µM
[4] = system: Trypanosoma cruzi; test: Trypanosoma cruzi phosphomannomutase and mannose-1-phosphate guanylyltransferase assay; format: functional; conditions: 10 µM
[5] = biological target: T2, Arginase-2, mitochondrial (Homo sapiens) (UniProt P78540); test: in vitro enzyme assay to detect the production of urea directly proportional to the activity of Arginase II; format: functional; conditions: 33.3 µM; note: in the data most compounds retested in dose-response had high values
T2 sequence (whole entry): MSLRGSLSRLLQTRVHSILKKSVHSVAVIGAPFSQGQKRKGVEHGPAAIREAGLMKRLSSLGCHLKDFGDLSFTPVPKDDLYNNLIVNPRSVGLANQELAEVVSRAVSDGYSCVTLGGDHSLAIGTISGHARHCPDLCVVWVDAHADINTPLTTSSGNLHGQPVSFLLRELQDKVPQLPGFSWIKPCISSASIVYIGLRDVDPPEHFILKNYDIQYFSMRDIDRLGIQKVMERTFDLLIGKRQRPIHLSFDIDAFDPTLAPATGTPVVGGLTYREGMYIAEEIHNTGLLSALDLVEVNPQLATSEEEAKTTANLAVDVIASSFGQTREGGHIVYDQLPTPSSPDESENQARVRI

[6] = biological target: T3, Proteasome subunit beta (Trypanosoma cruzi) (UniProt O96673); test: Trypanosoma cruzi proteasome chymotrypsin-like activity (TcProtChymo) assay.; note: in the data most compounds retested in dose-response had high values; format: functional; conditions: 9.37 µM
T3 sequence (whole entry): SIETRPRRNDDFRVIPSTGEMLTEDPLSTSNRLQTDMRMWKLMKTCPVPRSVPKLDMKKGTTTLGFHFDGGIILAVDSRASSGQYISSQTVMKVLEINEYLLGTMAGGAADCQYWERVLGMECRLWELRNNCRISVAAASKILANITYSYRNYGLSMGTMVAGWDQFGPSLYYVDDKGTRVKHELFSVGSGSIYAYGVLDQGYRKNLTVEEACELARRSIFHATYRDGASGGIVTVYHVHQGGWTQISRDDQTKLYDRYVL

[7] = organism: Homo sapiens; test: To identify inhibition of the IFN signalling (Jak-Stat) pathway via expression of an eGFP reporter gene under the control of an IFN-stimulated response element (ISRE) containing MxA promoter.; format: functional; conditions: 30 µM
[8] = biological target: T4, Tyrosyl-tRNA synthetase, putative (Trypanosoma cruzi (strain CL Brener)) (UniProt Q4DSP6); test: Trypanosoma cruzi tyrosyl tRNA synthetase (TcYRS) _High Tyrosine SOP; format: functional; conditions: 30 µM; note: in the data most compounds retested in dose-response had high values
T4 sequence (whole entry): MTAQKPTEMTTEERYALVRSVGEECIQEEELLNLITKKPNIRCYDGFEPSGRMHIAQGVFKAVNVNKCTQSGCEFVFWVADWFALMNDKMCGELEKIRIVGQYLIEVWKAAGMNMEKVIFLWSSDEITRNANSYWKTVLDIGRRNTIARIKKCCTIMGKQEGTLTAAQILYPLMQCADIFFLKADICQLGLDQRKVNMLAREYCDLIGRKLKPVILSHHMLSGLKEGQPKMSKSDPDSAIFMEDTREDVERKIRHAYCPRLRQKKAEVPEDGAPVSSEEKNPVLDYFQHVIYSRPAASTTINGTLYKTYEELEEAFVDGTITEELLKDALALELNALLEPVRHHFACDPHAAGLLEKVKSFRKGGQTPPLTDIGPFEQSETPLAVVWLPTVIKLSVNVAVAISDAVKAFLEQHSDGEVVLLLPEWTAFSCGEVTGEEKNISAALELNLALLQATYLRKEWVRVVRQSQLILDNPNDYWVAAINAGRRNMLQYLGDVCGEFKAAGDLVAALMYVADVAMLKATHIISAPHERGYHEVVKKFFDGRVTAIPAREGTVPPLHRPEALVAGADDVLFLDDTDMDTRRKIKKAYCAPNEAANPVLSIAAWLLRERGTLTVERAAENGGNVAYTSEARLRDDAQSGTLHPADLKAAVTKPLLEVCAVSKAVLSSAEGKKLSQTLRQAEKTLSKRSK

[9] = biological target: T4, Tyrosyl-tRNA synthetase, putative (Trypanosoma cruzi (strain CL Brener)); test: Trypanosoma cruzi tyrosyl tRNA synthetase (TcYRS) SOP; format: functional; conditions: 30 µM
[10] = biological target: Chromo domain-containing protein 1 (Saccharomyces cerevisiae (strain ATCC 204508 / S288c) (Baker's yeast)) (UniProt P32657); test: ScCHD-1 Enzyme Inhibition Assay; format: functional; conditions: 30 µM; note: in the data most compounds retested in dose-response had high values
Chain of Chromo domain-containing protein 1 (Saccharomyces cerevisiae (strain ATCC 204508 / S288c) (Baker's yeast)) (P32657 whole entry, the tested form may be a part): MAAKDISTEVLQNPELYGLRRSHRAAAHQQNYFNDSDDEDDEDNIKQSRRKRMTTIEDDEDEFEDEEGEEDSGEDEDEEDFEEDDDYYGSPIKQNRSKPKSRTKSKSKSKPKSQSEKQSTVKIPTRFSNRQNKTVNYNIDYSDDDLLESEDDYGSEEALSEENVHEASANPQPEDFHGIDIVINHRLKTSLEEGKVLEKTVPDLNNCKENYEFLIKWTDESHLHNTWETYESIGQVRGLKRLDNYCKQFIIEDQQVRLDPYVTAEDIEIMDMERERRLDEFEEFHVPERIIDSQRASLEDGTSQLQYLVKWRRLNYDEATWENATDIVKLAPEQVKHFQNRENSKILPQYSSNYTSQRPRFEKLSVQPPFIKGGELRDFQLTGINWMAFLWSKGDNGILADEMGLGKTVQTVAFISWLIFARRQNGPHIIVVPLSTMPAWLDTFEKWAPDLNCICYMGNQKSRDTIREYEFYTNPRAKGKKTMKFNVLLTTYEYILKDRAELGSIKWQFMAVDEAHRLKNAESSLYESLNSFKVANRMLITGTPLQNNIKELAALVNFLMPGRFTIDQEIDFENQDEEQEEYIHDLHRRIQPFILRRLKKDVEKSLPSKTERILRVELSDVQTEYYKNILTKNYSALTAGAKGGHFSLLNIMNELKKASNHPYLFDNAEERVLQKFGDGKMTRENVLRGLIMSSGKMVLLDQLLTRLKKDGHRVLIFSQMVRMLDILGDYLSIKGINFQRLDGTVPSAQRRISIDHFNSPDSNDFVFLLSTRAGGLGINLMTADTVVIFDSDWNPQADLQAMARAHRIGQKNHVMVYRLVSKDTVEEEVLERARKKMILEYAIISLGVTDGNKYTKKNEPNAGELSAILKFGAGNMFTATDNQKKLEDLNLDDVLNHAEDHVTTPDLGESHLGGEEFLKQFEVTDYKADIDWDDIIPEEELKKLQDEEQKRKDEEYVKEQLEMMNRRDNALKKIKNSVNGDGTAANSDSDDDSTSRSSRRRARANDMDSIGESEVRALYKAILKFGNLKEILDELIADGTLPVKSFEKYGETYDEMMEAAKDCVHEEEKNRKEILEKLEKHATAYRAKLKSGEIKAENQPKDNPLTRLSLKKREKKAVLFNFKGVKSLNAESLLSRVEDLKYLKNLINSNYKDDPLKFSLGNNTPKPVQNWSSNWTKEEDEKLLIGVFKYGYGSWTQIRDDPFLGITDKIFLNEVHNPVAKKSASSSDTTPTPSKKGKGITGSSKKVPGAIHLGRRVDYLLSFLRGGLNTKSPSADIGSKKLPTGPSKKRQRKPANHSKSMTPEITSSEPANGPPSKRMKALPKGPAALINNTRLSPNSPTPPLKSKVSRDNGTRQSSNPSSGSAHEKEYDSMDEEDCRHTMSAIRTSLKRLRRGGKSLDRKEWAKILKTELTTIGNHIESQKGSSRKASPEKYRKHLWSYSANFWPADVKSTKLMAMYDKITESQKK

Chain of Protein translocase subunit SecA (Escherichia coli (strain K12)) (P10408 whole entry): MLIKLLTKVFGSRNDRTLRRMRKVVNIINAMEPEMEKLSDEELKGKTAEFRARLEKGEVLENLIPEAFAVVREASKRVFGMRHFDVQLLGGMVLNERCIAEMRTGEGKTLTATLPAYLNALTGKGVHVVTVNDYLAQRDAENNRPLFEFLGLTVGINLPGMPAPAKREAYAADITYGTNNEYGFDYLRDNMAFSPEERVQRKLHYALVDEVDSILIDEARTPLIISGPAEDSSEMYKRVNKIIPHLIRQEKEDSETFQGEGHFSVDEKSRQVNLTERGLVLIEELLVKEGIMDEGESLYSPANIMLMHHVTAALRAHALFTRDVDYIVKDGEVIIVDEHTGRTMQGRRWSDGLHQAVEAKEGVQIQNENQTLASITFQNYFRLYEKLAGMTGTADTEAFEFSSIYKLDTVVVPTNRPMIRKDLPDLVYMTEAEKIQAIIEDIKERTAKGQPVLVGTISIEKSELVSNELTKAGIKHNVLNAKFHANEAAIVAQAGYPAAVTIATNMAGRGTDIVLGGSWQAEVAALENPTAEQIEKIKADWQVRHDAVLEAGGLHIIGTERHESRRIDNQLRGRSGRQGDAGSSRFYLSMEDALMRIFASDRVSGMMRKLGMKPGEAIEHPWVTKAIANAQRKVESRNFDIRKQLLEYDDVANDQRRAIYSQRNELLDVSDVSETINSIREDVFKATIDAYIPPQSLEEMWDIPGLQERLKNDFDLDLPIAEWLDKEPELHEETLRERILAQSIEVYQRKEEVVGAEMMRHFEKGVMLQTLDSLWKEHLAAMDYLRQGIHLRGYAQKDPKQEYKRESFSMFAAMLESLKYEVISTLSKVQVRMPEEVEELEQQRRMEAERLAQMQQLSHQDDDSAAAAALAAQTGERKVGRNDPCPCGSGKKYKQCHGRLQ
Chain of Sialic acid-binding Ig-like lectin 9 (Homo sapiens) (Q9Y336 whole entry): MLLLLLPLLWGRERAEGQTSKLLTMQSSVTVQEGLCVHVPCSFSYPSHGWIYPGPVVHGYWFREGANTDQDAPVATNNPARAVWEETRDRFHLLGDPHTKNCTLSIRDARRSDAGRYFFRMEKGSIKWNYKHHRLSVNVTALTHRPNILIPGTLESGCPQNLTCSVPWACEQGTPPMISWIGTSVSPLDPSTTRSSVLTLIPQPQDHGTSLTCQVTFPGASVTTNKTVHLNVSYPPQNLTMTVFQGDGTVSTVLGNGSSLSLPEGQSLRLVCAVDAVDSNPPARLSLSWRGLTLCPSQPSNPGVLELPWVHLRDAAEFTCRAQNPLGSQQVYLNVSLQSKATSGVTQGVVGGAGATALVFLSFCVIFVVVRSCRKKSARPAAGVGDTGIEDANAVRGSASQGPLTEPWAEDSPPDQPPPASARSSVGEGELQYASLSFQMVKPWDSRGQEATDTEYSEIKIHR

Structure (SMILES) | Percent Effect [1] | Percent Effect [2] | Percent Effect [3] | Percent Effect [4] | Percent Effect [5] | Percent Effect [6] | Percent Effect [7] | Percent Effect [8] | Percent Effect [9] | Percent Effect [10]
COCC(C)NC(=O)c1cc(Br)c2c(c1)OCCO2 (stereo not given) | -0.916% | 5.33% | 4.72% | -4.82% | 8.43% | 8.74% | 10.6% | -2.63% | 2.56% | -7.03%
Fc1ccc(-c2nnc(CN3CCn4c(nnc4C4CC4)C3)o2)cc1 | -4.82% | -18.7% | 2.87% | -3.81% | 1.77% | 3.99% | -0.798% | 10% | 15.4% | -6.37%
CN(Cc1ccccc1)CC(O)Cn1cnc2ccccc2c1=O (stereo not given) | -0.933% | 2.56% | 0.642% | 4.79% | 9.84% | -2.13% | 12.8% | 0.478% | 6.02% | 0.379%
O=C(c1ccco1)N1CCC2(CCC(=O)N2Cc2cccc(F)c2)CC1 | -1.47% | 14.3% | 3% | -1.31% | 0% | 6.09% | -5.56% | 5.8% | 10% | -5.07%
CN(CC(=O)Nc1ccc(Br)cn1)C(=O)Cc1ccc(O)cc1 | -6.43% | -18.7% | 0.45% | 2.61% | -0.887% | 8.4% | 0.283% | 3.68% | -82% | -5.7%
CC(C)(C)n1ncc2c1NC(=O)CC2c1ccsc1 (stereo not given) | -1.95% | 2.7% | -2.29% | -7.47% | 5.94% | 13.2% | 15.1% | 4.79% | 9.76% | -1.82%
CCn1nc2c(cc1=O)CN(Cc1nc(-c3ccccn3)no1)CC2 | -4.5% | 12.8% | -6.79% | -0.469% | -2.87% | 14.1% | 28.1% | 0.478% | 6.02% | 0.402%
Cc1cc(C)n(CCC(=O)N2CCCC(n3cncn3)C2)n1 (stereo not given) | -6.39% | 10.7% | 6.15% | 2.01% | -3.99% | 5.68% | -5.14% | 5.79% | 15.4% | -9.86%
Cc1ccc([C@@H]2CN(C(=O)c3csc(C)n3)C[C@H]2NC(=O)C2CC2)cc1 | -13.4% | 2.7% | 0.978% | 0.097% | -0.35% | 5.99% | 23.2% | 3.72% | 17.1% | -2.85%
Cc1nn(C)c(N(C)C)c1CNCCNS(C)(=O)=O | -1.65% | 10.3% | -0.784% | 5.54% | 5.74% | 9.3% | -6.32% | 7.18% | 20.5% | -2.87%
CCOC1COC2(CCN(Cc3cccc(F)c3)CC2)C1 (stereo not given) | -1.34% | 14.3% | -2.76% | -1.13% | 0.457% | 5.75% | 21.4% | 2.9% | 7.5% | -7.79%
COc1ccc(C[C@H]2CN(C(=O)c3ccncc3)CC[C@@H]2OC)cc1 | -3.87% | 11.7% | 0.155% | -6.57% | -11.4% | 6.61% | 11.4% | -2.9% | -2.5% | -10.3%
CC(C)C(=O)N1CCC2(CCCN(CCOc3ccccc3)C2)C1 (stereo not given) | -6.57% | 1.3% | -1.94% | -3% | 1.83% | 1.63% | 7.35% | 2.9% | 10% | 11.6%
CCn1ccnc1CN(C)CC1CCCN1c1cccnn1 (stereo not given) | -2.58% | 2.67% | -5.89% | 0% | 0.887% | 20.8% | 6.16% | 5.79% | 12.8% | -11.5%
CCCNC(=O)c1cc2c(c3ccccc3n2C)n1C(=O)N(C)C | -4.26% | -1.3% | 2.88% | -5.16% | 1.22% | 9.62% | -12.8% | 2.63% | 5.13% | -7.15%
N#Cc1ccccc1C(=O)N1C[C@H](CO)C[C@H](CN2CCCC2)C1 | -4.41% | -54% | 7.55% | 6.69% | 16.4% | 5.65% | -3.94% | 2.66% | 9.76% | -1.92%
CC(Cn1cccn1)NC(=O)NCc1ccccn1 (stereo not given) | -2.65% | 8% | -5.88% | -5.22% | 1.33% | 7.04% | 13.9% | 1.58% | 10.3% | -11%
O=C1CC(c2ccco2)c2sc(C(=O)O)c(-c3ccccc3)c2N1 (stereo not given) | -3.7% | 18.9% | 68.7% | 2.23% | -3.85% | 27.7% | -0.84% | 7.98% | 17.1% | 44.8%
Cc1nc(CN(C)C2CCN(CCCOc3ccccc3)C2)no1 (stereo not given) | 0.729% | 23.4% | -1.5% | 2.42% | -5.94% | 20.9% | 8.47% | 8.82% | 21.2% | -11.3%
Cc1noc(C2CCN(C(=O)CCc3nccs3)CC2)n1 | 0.362% | 17.9% | -8.4% | -1.78% | 3.28% | 5.72% | 17.8% | 6.22% | 13.2% | -4.78%
COC(=O)c1cccn1C1CCN(CC(=O)NC2CCCCC2)CC1 | -0.883% | 15.6% | 8.78% | -1.31% | 3.07% | 13.5% | 2.4% | 9.8% | 21.2% | -5.06%
FC(F)(F)c1nc(NC2CCCC2)c2ccccc2n1 | 1.99% | -2.7% | -2.53% | -0.291% | 5.94% | 9.76% | 45.1% | 0.532% | -2.44% | 35%
c1cnnc(N2CCCC2CNCc2ccsc2)c1 (stereo not given) | -2.09% | -5.13% | -6.52% | 10.1% | 4.1% | -8.45% | 15.3% | -0.478% | 6.02% | -2.21%
CC(C)CN(Cc1nc2c(cnn2C)c(=O)[nH]1)C(C)C | -1.52% | 10.3% | -1.47% | 5.92% | 7.38% | -3.5% | -18.2% | 5.26% | 18.1% | 0.0184%
